Data on 40 molecules can be found in PubChem BioAssay AID2501 (Southern Research Specialized Biocontainment Screening …, 2010).

About 1,200 (55%) of roughly 2,200 compounds were called active. No cut-off is given here; in the data, nearly all actives have IC50 up to about 92 µM. So high a share suggests a set chosen from earlier hits. Some of the results follow.

A short description of this assay: counter assay for TAg ATPase ADP read-out – biochemical, ADP-Hunter, fluorescence, counter-screen (AID 2501).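 For inhibition: 0% = enzyme with vehicle and 100% = reference inhibitor wells; higher means more inhibition.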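 Note: purified T antigen ATPase.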 The settings on record: series mostly up to 100 µM; inhibition: at the top concentration. In general terms: Counterscreens check selectivity or assay interference.
Consider `Cn1cccc1/C=N/N1CCN(c2ccccn2)CC1`, for which the IC50 was 7.28 µM (active).

Take `COC(=O)C1=C(O)/C(=C\c2ccc(O)c(OC)c2)N=C1C`: the IC50 is 3.81 µM (active).

For the molecule `CC(=O)N1CC[n+]2c(-c3ccc([N+](=O)[O-])cc3)csc21`, the “inhibition” value is 17.1% (inactive).

Regarding `N#Cc1c(Nc2ccccc2C(F)(F)F)s[nH]c1=O`, the “inhibition” value is -19.1% (inactive).

Regarding `COc1cc(/C=N/n2cnnc2)ccc1OC(=O)c1ccncc1`, the IC50 is 5.68 µM (active).

On to `Cc1ccc2oc(=O)c(/C=C(\O)C(C)(C)C)nc2c1`, for which the IC50 was 6.56 µM (active).

Turning to `O=C(O)CC(CCc1ccccc1)OC1OC(CO)C(O)C(O)C1O` (stereo not given), the “inhibition” value is 18.6% (inactive).

Regarding `Oc1ccc(-c2cn3ccccc3n2)cc1O`, the IC50 is 5.62 µM (active).

With `O=c1[nH]ncc(N/N=C\c2ccc(O)cc2O)c1Cl`, the IC50 was 6.23 µM (active).

In the case of `C/C(=N/NC(=O)CSc1nc2ccccc2n1C)c1ccc(O)cc1`, the 50% inhibitory concentration (IC50) was 6.92 µM (active).

On to `COc1cc(/C=N/NC(=O)c2c(-c3ccccc3)noc2C)ccc1O`, for which the IC50 is 4.78 µM (active).

Consider `C/C(=N\NC(=O)Cn1cc([N+](=O)[O-])cn1)c1ccc(O)cc1`, for which the IC50 is 10.7 µM (active).

For `O=[N+]([O-])c1cccc(NC(=S)NCc2ccncc2)c1`, the “inhibition” value was -17.7% (inactive).

Turning to `Cc1cc(NS(=O)(=O)c2ccc(NC(=O)Nc3ccc4c(c3)OCO4)cc2)no1`, the “inhibition” value was -12.7% (inactive).

Turning to `C#CCOCCOCCOCCNc1nc(N2CCN(C(=O)CCCCCCCCCCNC(=O)[C@H](CCCN=C(N)N)n3cc(C[C@@H](C)CC)nn3)CC2)nc(N2CCN(C(=O)CCCCCCCCCCNC(=O)[C@@H]([C@H](C)CC)n3cc(CCCCCN)nn3)CC2)n1`, the “inhibition” value is 9.93% (inactive).

In the case of `COc1ccc(/C=C(/C#N)C(=O)Nc2ccc(O)cc2)cc1C(=O)O`, the IC50 was 2.62 µM (active).

For the molecule `O=C(O)CSc1cc(NS(=O)(=O)c2ccc(Cl)cc2)c2ccccc2c1O`, the “inhibition” value is -205% (inactive).

For `CCOc1cc(/C=N/Nc2ncnc(Cl)c2N)ccc1O`, the IC50 was 3.29 µM (active).

As for `Cc1cc(C)nc(SSc2nc(C)cc(C)n2)n1`, the “inhibition” value was -11% (inactive).

Turning to `COc1cc(/C=N/NC(=O)CSc2ccccn2)ccc1O`, the IC50 was 4.11 µM (active).

On to `COc1ccc(OC)c(CCNC(=O)Cn2sc3nc(C)cc(C)c3c2=O)c1`, for which the “inhibition” value is 11.8% (inactive).

As for `O=C(COc1cccc(C(F)(F)F)c1)N1CCN(c2ccc(O)cc2)CC1`, the IC50 is 15.1 µM (active).

As for `CC(C)(C)CC(=O)NC(=S)Nc1ccccc1[N+](=O)[O-]`, the “inhibition” value is -5.63% (inactive).

With `O=[N+]([O-])c1ccc(S(=O)(=O)N2CCSC2c2ccco2)cc1` (stereo not given), the “inhibition” value is -53.9% (inactive).

For `O=C(c1ccc(-c2ccccc2Cl)s1)N1CCOCC1`, the “inhibition” value was 1.32% (inactive).

As to `COc1cc(C2OCC3C(c4ccc(OC5OC(CO)C(O)C(O)C5O)c(OC)c4)OCC23)ccc1O` (stereo not given), the IC50 is 8.74 µM (active).

Consider `N#C/C(=C\c1ccc(O)c(O)c1)C(=O)c1ccc(O)c(O)c1`, for which the IC50 was 3.24 µM (active).

As for `O=C1c2ccccc2S(=O)(=O)c2cc(C(=O)N3CCC(N4CCCC4)CC3)ccc21`, the “inhibition” value is -33.2% (inactive).

As for `CCNc1ccc(Br)cc(C(=O)/C=C/c2ccc(Cl)cc2Cl)c1=O`, the “inhibition” value is -54.5% (inactive).

In the case of `CNc1nn(-c2cccc(Cl)c2)nc1N`, the IC50 was 9.76 µM (active).

As for `Cc1c(NC(=O)C(C)OC(=O)/C=C/c2ccco2)c(=O)n(-c2ccccc2)n1C` (stereo not given), the “inhibition” value is 12.1% (inactive).

As for `COc1cc(C(C)=O)ccc1OCC(O)Cn1nc(C)c(C(C)=O)c1C` (stereo not given), the IC50 is 49.1 µM (active).

Consider `COc1cc(-c2nc(=S)[nH][nH]2)cc(OC)c1OC`, for which the IC50 was 10.7 µM (active).

Regarding `COc1ccc(CNS(=O)(=O)c2ccc3c(c2)N(C)CCO3)cc1`, the “inhibition” value was -38.9% (inactive).

In the case of `CCOC(=O)C1CCN(C(=O)COC(=O)CSc2ccc([N+](=O)[O-])cc2)CC1`, the “inhibition” value was -18.3% (inactive).

With `Cc1ccsc1C(=O)N1CCCC(CCC(=O)N2CCN(c3ccccn3)CC2)C1` (stereo not given), the “inhibition” value is -0.27% (inactive).

For the molecule `O=c1c2ccccc2sn1-c1cc(S(=O)(=O)N2CCOCC2)ccc1N1CCCC1`, the IC50 is 12.5 µM (active).

For `COc1cc(/C=C2\N=C3CCCCCN3C2=O)ccc1O`, the IC50 is 3.83 µM (active).

Take `O=C1CC(c2ccccc2)c2cccc(F)c21` (stereo not given): the “inhibition” value is -11.6% (inactive).

Take `O=c1nc2s/c(=C\c3ccco3)c(=O)n2nc1Cc1ccccc1`: the “inhibition” value was -12.8% (inactive).

As usually defined, the IC50 is the concentration at which inhibition is half-maximal. By inhibition is commonly meant the relative decrease from the control value, in per cent.
